Experimental data reported in the antibiotic and cytotoxicity screens of Wong et al. (2023).
Hit rate of the full screen: of about 39,000 compounds, about 3,300 (8.5%) were called active. What follows is part of a selection rich in actives, with near analogues and random picks from the rest.

System: HepG2
Experiment: cytotoxicity call (relative viability < 0.9)
Details: 10 µM

Structure (SMILES)	cytotoxicity call
COC1CC(OC2C(C)=CCC3CC(CC4(CCC(C)C(C5CCCCC5)O4)O3)OC(=O)C3C=C(C)C(=NO)C4OCC(=CC=CC2C)C34O)OC(C)C1O (stereo not given)	active
C[C@H](CO)N1C[C@H](C)[C@@H](CN(C)Cc2ccc(C(=O)Nc3ccccc3N)cc2)Oc2c(NC(=O)Nc3ccccc3)cccc2C1=O	inactive
C[C@@H]1CCCCO[C@H](CN(C)Cc2ccccc2)[C@H](C)CN([C@H](C)CO)C(=O)c2cc(NC(=O)c3ccccc3)ccc2O1	inactive
C[C@@H]1CN([C@@H](C)CO)C(=O)c2cc(NC(=O)C3CC3)ccc2O[C@H]1CN(C)Cc1ccc(-c2ccccc2)cc1	inactive
COc1ccc(S(=O)(=O)Nc2ccc3c(c2)C(=O)N([C@@H](C)CO)C[C@@H](C)[C@H](CN(C)S(=O)(=O)c2ccc(OC)cc2)O3)cc1	inactive
CC(C)(Sc1cc(C(C)(C)C)c(O)c(C(C)(C)C)c1)Sc1cc(C(C)(C)C)c(O)c(C(C)(C)C)c1	inactive
COCC#Cc1ccc([C@H]2[C@@H](CO)N3C(=O)CN(C(=O)C4CCOCC4)C[C@@H]23)cc1	inactive
COc1cccc(S(=O)(=O)Nc2ccc3c(c2)C(=O)N(C)C[C@@H](OC)[C@@H](C)CN(C(=O)Cc2cccnc2)[C@@H](C)CO3)c1	inactive
O=C(C[C@@H]1CC[C@@H]2[C@H](COC[C@H](O)CN2S(=O)(=O)c2ccc(F)cc2)O1)NCc1ccc(Cl)c(Cl)c1	inactive
COc1ccc(S(=O)(=O)Nc2ccc3c(c2)C(=O)N([C@H](C)CO)C[C@H](C)[C@H](CN(C)S(=O)(=O)c2cn(C)cn2)O3)cc1	inactive
CCO[C@H]1[C@H]2CC[C@@H]1N(C(=O)N(C)C)CCO2	inactive
C[C@@H]1CN([C@@H](C)CO)C(=O)c2cc(NC(=O)Nc3ccccc3)ccc2O[C@@H]1CN(C)Cc1ccc(C(F)(F)F)cc1	active
C[C@H]1CN([C@@H](C)CO)C(=O)Cc2cc(NS(C)(=O)=O)ccc2O[C@H]1CN(C)C(=O)Nc1ccc(F)cc1	inactive
Cn1c(=O)c2c(nc(N3CCNCC3)n2CC(=O)c2ccc(Cl)cc2)n(C)c1=O	inactive
C[C@@H]1CN([C@H](C)CO)C(=O)c2cc(NS(=O)(=O)c3ccc(Cl)cc3)ccc2O[C@@H](C)CCCCO[C@H]1CN(C)S(=O)(=O)c1ccccc1	active
CC(C)(C)C1CCC(OC[C@@H](O)CN2CCC(CN3C(=O)c4cccc5cccc(c45)C3=O)CC2)CC1 (stereo not given in full)	active
C[C@@H]1CN([C@@H](C)CO)C(=O)c2cc(NS(=O)(=O)c3ccc(F)cc3)ccc2O[C@@H](C)CCCCO[C@H]1CN(C)Cc1ccc2c(c1)OCO2	inactive
CO[C@@H]1[C@@H](O[C@@H]2O[C@H](C)[C@@H](O[C@H]3C[C@@](C)(O)[C@@H](O)[C@H](C)O3)[C@H](N(C)C)[C@H]2O)[C@@H](CC=O)C[C@@H](C)[C@@H](O[C@H]2CC[C@H](N(C)C)[C@@H](C)O2)/C=C/C=C/C[C@@H](C)OC(=O)C[C@H]1O	inactive
C[C@@H]1CCCCO[C@H](CN(C)C(=O)Nc2ccccc2)[C@H](C)CN([C@H](C)CO)C(=O)c2cc(NC(=O)Nc3ccc(C(F)(F)F)cc3)ccc2O1	active
C[C@H](O)C#Cc1ccc2c(c1)O[C@H](CN(C)C)[C@H](C)CN([C@H](C)CO)S2(=O)=O	inactive
CC(C)NCC(O)COc1cccc2[nH]ccc12 (stereo not given)	inactive
COc1ccc2c3c([nH]c2c1)[C@H](CO)N(C[C@]13CN(C1)S(=O)(=O)c1ccccc1)C(=O)c1cnccn1	inactive

Structure (SMILES)	cytotoxicity call
C[C@@H]1CN([C@@H](C)CO)C(=O)Cc2cc(NC(=O)Nc3ccc(C(F)(F)F)cc3)ccc2O[C@H]1CN(C)Cc1ccc(C(F)(F)F)cc1	active
C[C@@H]1CCCCO[C@H](CN(C)CC2CC2)[C@H](C)CN([C@@H](C)CO)C(=O)c2cc(NC(=O)Nc3ccccc3)ccc2O1	inactive
OC(c1ccc(-c2ccc(CN3CCN(Cc4ccncc4)CC3)cc2)c(F)c1)(C(F)(F)F)C(F)(F)F	inactive
COc1ccccc1CNC(=O)C[C@@H]1CC[C@@H]2[C@H](COC[C@@H](O)CN2C(=O)Nc2ccc(F)cc2)O1	inactive
c1ccc2c(CSc3nc4ccccc4o3)cccc2c1	inactive
Cc1ccc(S(=O)(=O)Nc2ccc3c(c2)C(=O)N([C@H](C)CO)C[C@@H](C)[C@@H](CN(C)Cc2ccccc2)OCCCC[C@@H](C)O3)cc1	inactive
CN1CCN(C(=O)C[C@H]2CC[C@H]3[C@@H](COc4ccc(NC(=O)c5cccs5)cc4C(=O)N3C)O2)CC1	inactive
C[C@@H]1CCCCO[C@H](CN(C)C(=O)NC2CCCCC2)[C@H](C)CN([C@H](C)CO)C(=O)c2cc(NS(=O)(=O)c3ccc(F)cc3)ccc2O1	active
Cc1ccc(S(=O)(=O)Nc2ccc3c(c2)C(=O)N([C@@H](C)CO)C[C@H](C)[C@@H](CN(C)C(=O)Nc2ccccc2)OCCCC[C@H](C)O3)cc1	active
C[C@H](CO)N1C[C@H](C)[C@H](CN(C)C(=O)Nc2ccnc(N3CCOCC3)c2)OCc2cnnn2CCCC1=O	inactive
CC(C)NC(=O)N(C)C[C@H]1Oc2ccc(NC(=O)Cc3ccccc3)cc2CC(=O)N([C@H](C)CO)C[C@@H]1C	inactive
O=C(C[C@H]1C[C@@H]2c3cc(NC(=O)C4CCOCC4)ccc3O[C@@H]2[C@@H](CO)O1)NCc1ccc(Cl)cc1	inactive
COC1C=CC23c4cc5c(cc4CN(CC2O)C3C1)OCO5 (stereo not given)	inactive
C[C@@H]1CCCCO[C@@H](CN(C)C(=O)Nc2ccccc2)[C@H](C)CN([C@H](C)CO)C(=O)c2cc(NC(=O)Nc3ccc(C(F)(F)F)cc3)ccc2O1	inactive
CC(=O)N[C@H](Cc1ccc2ccccc2c1)C(=O)N[C@H](Cc1ccc(Cl)cc1)C(=O)N[C@H](Cc1cccnc1)C(=O)N[C@@H](CO)C(=O)N[C@@H](Cc1ccc(NC(=O)[C@@H]2CC(=O)NC(=O)N2)cc1)C(=O)N[C@H](Cc1ccc(NC(N)=O)cc1)C(=O)N[C@@H](CC(C)C)C(=O)N[C@@H](CCCCNC(C)C)C(=O)N1CCC[C@H]1C(=O)N[C@H](C)C(N)=O	inactive
C[C@H]1CN([C@@H](C)CO)S(=O)(=O)c2ccc(-c3ccncc3)cc2O[C@H]1CN(C)S(=O)(=O)c1ccccc1F	inactive
Cc1ccc(S(=O)(=O)Nc2ccc3c(c2)CC(=O)N([C@H](C)CO)C[C@H](C)[C@H](CN(C)C(=O)Nc2ccc(C(F)(F)F)cc2)O3)cc1	inactive
C[C@H](CO)N1C[C@H](C)[C@@H](CN(C)Cc2ccc(C(=O)Nc3ccccc3N)cc2)Oc2ccc(NC(=O)Nc3ccc(F)cc3)cc2CC1=O	inactive
C[C@H](CO)N1C[C@H](C)[C@H](CN(C)S(=O)(=O)c2ccc(Cl)cc2)Oc2ccc(NS(C)(=O)=O)cc2CC1=O	inactive
COc1ccc(NC(=O)Nc2ccc3c(c2)C(=O)N([C@@H](C)CO)C[C@@H](C)[C@H](CN(C)S(=O)(=O)c2ccc(C)cc2)OCCCC[C@@H](C)O3)cc1	inactive
C[C@H]1CN([C@@H](C)CO)C(=O)Cc2cc(NC(=O)Nc3cccc4ccccc34)ccc2O[C@H]1CN(C)C(=O)Nc1ccc(C(F)(F)F)cc1	inactive
C[C@@H]1CN([C@@H](C)CO)S(=O)(=O)c2ccc(C#Cc3ccccc3)cc2O[C@H]1CN(C)C(=O)CN(C)C	inactive

Structure (SMILES)	cytotoxicity call
C[C@@H]1CN([C@H](C)CO)C(=O)c2cc(NS(=O)(=O)c3ccc(Cl)cc3)ccc2O[C@@H](C)CCCCO[C@@H]1CN(C)S(=O)(=O)c1cccs1	inactive
COc1ccc(-c2cnc3c(c2)C(=O)N([C@H](C)CO)C[C@H](C)[C@@H](CN(C)C(=O)Cc2ccccn2)O3)cc1	inactive
O=C1CN(c2ccccc2)C=NN1	inactive
CC1(C)CCC2(C(=O)O)CCC3(C)C(=CCC4C5(C)CCC(O)C(C)(C)C5CCC43C)C2C1 (stereo not given)	inactive
C[C@@H]1CN([C@H](C)CO)C(=O)Cc2cc(NC(=O)C3CCCCC3)ccc2O[C@@H]1CN(C)Cc1ccc(C(=O)Nc2ccccc2N)cc1	active
COc1ccc([Si](C)(C)[C@H]2[C@H](CC(=O)N3Cc4ccccc4C[C@H]3CO)O[C@@]3(C(=O)N(C)c4c(Br)cc(C)cc43)[C@@H]2C)cc1	inactive
O=C(C[C@@H]1CC[C@H]2[C@@H](COC[C@@H](O)CN2S(=O)(=O)c2ccc(F)cc2)O1)N[C@@H]1CCN(Cc2ccccc2)C1	inactive
C[C@@H]1CN([C@H](C)CO)C(=O)c2cc(NC(=O)NC3CCCCC3)ccc2O[C@@H]1CN(C)Cc1ccc(-c2ccccc2)cc1	active
NC[C@@H](O)C1CCCCC1	inactive
O=C(Cc1ccccn1)NCC[C@@H]1CC[C@H](NC(=O)CN2CCOCC2)[C@@H](CO)O1	inactive
NC(=O)N[C@@H]1CC(=O)N(c2ccccc2)C1	inactive
O=C(C[C@@H]1CC[C@H]2[C@@H](COC[C@H](O)CN2Cc2ccccc2F)O1)N[C@@H]1CCN(Cc2ccccc2)C1	inactive
CCCNC(=O)N1C[C@H](O)COC[C@H]2O[C@H](CC(=O)NCCCN3CCOCC3)CC[C@@H]21	active
Cc1noc(C)c1NC(=O)N(C)C[C@@H]1Oc2ccc(NC(=O)C3CC3)cc2CC(=O)N([C@@H](C)CO)C[C@H]1C	inactive
c1ccc(Oc2ccncc2)cc1	inactive
COc1ccc(S(=O)(=O)N(C)C[C@@H]2Oc3ccc(NS(=O)(=O)c4cccs4)cc3C(=O)N([C@@H](C)CO)C[C@@H]2C)cc1	active
C[C@@H]1CN([C@H](C)CO)C(=O)c2cc(NC(=O)Nc3ccc(C(F)(F)F)cc3)ccc2O[C@H]1CN(C)C(=O)NC1CCCCC1	inactive
O=C(C[C@H]1CC[C@@H]2NC[C@H](O)COC[C@H]2O1)NCCN1CCCCC1	inactive
C[C@@H]1CCCCO[C@H](CN(C)C(=O)Nc2cccc3ccccc23)[C@H](C)CN([C@@H](C)CO)C(=O)c2cc(NC(=O)NC3CCCCC3)ccc2O1	active
C[C@@H]1CN([C@H](C)CO)C(=O)c2cc(-c3cccnc3)cnc2O[C@H]1CN(C)Cc1ccc(Oc2ccccc2)cc1	inactive
C[C@@H]1CCCCO[C@H](CN(C)C(=O)CCC(F)(F)F)[C@@H](C)CN([C@H](C)CO)C(=O)c2cc(NC(=O)CCC(F)(F)F)ccc2O1	inactive
